Measurements from PubChem BioAssay AID463173 (ICCB-Longwood Screening Facility, Harvard Medical School, 2010).
Screen size: about 52,000 compounds; about 4,300 (8.3%) were called active. This is one part of a sample in which actives are shown more often than they occur. A number with no mark means an inactive call. Cut-off read from the data, not from the text of the source: active = survival mostly below about 52% (no sharp cut-off); inactive = mostly above about 56%.

tested on: DeltatarO mutant; test: growth inhibition of S. aureus wild type versus tarO mutant, primary screen, teichoic acid synthesis inhibitors, RN4220, OD600 (AID 463173); conditions: OD600, 18 h, hits give low values, screened at 18.75 µg/mL (by protocol)

In order of rising survival:
1. CCS(=O)(=O)N1CCc2cc(C(=O)Nc3ccc(OC)c(Cl)c3)ccc21  47%
2. CCOc1ccc(NC(=O)c2ccc3c(c2)CCN3S(=O)(=O)CC)cc1  48%
3. CCN1CCOC(=O)C1CC(=O)Nc1cc(Cl)ccc1OC (stereo not given)  50%
4. Cc1ccc(O)c(NC(=O)CCS(=O)(=O)c2nc(-c3cccs3)cc(C(F)(F)F)n2)c1  51%
5. COc1ccc(N2CCN(C(=O)c3ccc4c(c3)CCN4S(C)(=O)=O)CC2)cc1  57%
6. COc1ccc2nc(-c3ccc(N)cc3)[nH]c2c1  58%
7. Cc1ccc(S(=O)(=O)N2CCCC2C(N)=O)cc1 (stereo not given)  59%
8. O=C(CCS(=O)(=O)c1nc(-c2cccs2)cc(C(F)(F)F)n1)Nc1ccc(Br)cc1  61%
9. NC(=O)COc1cccc(-n2cnnn2)c1  63%
10. CN(C)c1ccc(CNc2nc(-c3ccco3)nn2C(=O)c2cccc([N+](=O)[O-])c2)cc1  66%
11. CCOc1ccc(NC(=O)CCNS(=O)(=O)c2ccc3c(c2)CCCC(=O)N3)cc1  66%
12. COC(=O)c1cc(OC)c(OC)cc1NC(=O)c1ccc2c(c1)CCN2S(=O)(=O)c1ccccc1  66%
13. CCOc1ccc(S(=O)(=O)NCCc2sc3nc(-c4ccc(F)cc4)nn3c2C)cc1  67%
14. COc1ccccc1-c1cc(C(F)(F)F)nc(S(=O)(=O)CCCC(=O)Nc2ccc(F)cc2F)n1  67%
15. Cc1cccc(C(=O)NC2(C(F)(F)F)N=C(c3ccccc3)N(C3CCCCC3)C2=O)c1 (stereo not given)  68%
16. CCS(=O)(=O)N1CCc2cc(C(=O)N3CCN(c4ccccc4)CC3)ccc21  69%
17. COc1ccccc1-c1cc(C(F)(F)F)nc(S(=O)(=O)CCCC(=O)Nc2ccccc2F)n1  70%
18. COc1ccc(-c2cc(C(F)(F)F)nc(S(=O)(=O)CCCC(=O)Nc3ccccc3C(F)(F)F)n2)cc1OC  70%
19. Cc1cc(-c2ccccc2)nc2cc(C(N)=O)nn12  71%
20. Cc1c(Cl)cccc1NC(=O)Cn1nc(C(F)(F)F)c2c1CCC2  73%
21. CCCc1cc(C(=O)Nc2c(C)nn(Cc3ccc(C)cc3)c2C)no1  73%
22. CC1=C(C(=O)Nc2ccccc2)C(c2ccncc2)n2nc(SCc3ccccc3Cl)nc2N1 (stereo not given)  74%
23. COc1ccc(-n2c3c(cc(-c4nc(-c5ccc(Cl)cc5)cs4)c2=O)C(=O)CC(C)(C)C3)cc1Cl  79%
24. CCOc1ccc(NCc2cccn2-c2nnc(N3CCC(C(=O)NCc4cccc(OC)c4)CC3)s2)cc1  80%
25. COc1ccc(Cl)cc1NC(=O)c1ccc2c(c1)CCN2S(C)(=O)=O  81%
26. Cc1ccc(-n2nc(C)c3c(C(=O)NCc4ccc(F)cc4)cc(C)nc32)cc1  83%
27. CC(C)c1ccc(-c2noc(C3CCCN(C(=O)c4ccccc4)C3)n2)cc1 (stereo not given)  86%
28. COc1ccccc1-c1cc(C(F)(F)F)nc(S(=O)(=O)CCCC(=O)Nc2ccc(F)c(Cl)c2)n1  87%
29. COC(=O)c1ccccc1NC(=O)CCCS(=O)(=O)c1nc(-c2ccccc2OC)cc(C(F)(F)F)n1  87%
30. Cc1cccc(C)c1NC(=O)C1CCN(S(=O)(=O)c2cccc3nsnc23)CC1  89%
31. CCS(=O)(=O)N1CCc2cc(C(=O)NCc3ccc(OC)cc3)ccc21  89%
32. O=C(O)c1ccccc1SC1CC(=O)N(c2ccc(N3CCCCC3)cc2)C1=O (stereo not given)  90%
33. Cn1cnc(S(=O)(=O)N2CCC(C(=O)Nc3ccc(F)cc3F)CC2)c1  91%
34. CCn1c(=O)n(CC)c2cc(N3CCCC3)c(NC(=O)Nc3cc(C)cc(C)c3)cc21  91%
35. COc1ccc(OC)c(NC(=O)c2cnn(-c3ccc(C)cc3)c2C2CCNCC2)c1  92%
36. COc1cc(C(=O)Nc2ccc3oc(-c4ccc(C)c(Br)c4)nc3c2)cc(OC)c1OC  93%
37. Cc1nn2c(-c3ccco3)ccnc2c1-c1ccc(Cl)cc1  94%
38. COC(=O)c1ccccc1NC(=O)c1ccc2c(c1)CCN2S(C)(=O)=O  94%
39. CC(=O)Nc1ccc(NC(=O)c2cc(CN3CCCC3)on2)cc1  96%
40. CCCC(=O)N1CCCC(c2nc(-c3ccc(C(C)C)cc3)no2)C1 (stereo not given)  103%
41. COc1ccc2nc(SCC(=O)O)[nH]c2c1  104%
42. CCN(CC)C(=O)Cn1c(=O)n(Cc2ccc(C(=O)NCCc3ccc(OC)c(OC)c3)cc2)c(=O)c2ccccc21  104%
43. Cc1ccc(S(=O)(=O)NCCc2nnc3ccc(SCc4ccc(F)cc4)nn23)cc1  112%
44. CCCCOc1ccc(-c2cc3c(=O)n(CC(=O)Nc4ccc(Cl)cc4Cl)ccn3n2)cc1  133%
45. COc1ccccc1-c1cc(C(F)(F)F)nc(S(=O)(=O)CCCC(=O)Nc2cc(OC)c(OC)c(OC)c2)n1  134%

In the case of `CCN(CC)CCSc1nc2ccc(OC)cc2[nH]1`, the survival is reported as 70% (active).
For `CC(C)c1ccc(-c2noc(C3CCCN(C(=O)Cc4cccs4)C3)n2)cc1` (stereo not given), the survival was 40% (active).
`COc1ccc(NC(=O)CCCS(=O)(=O)c2nc(-c3ccccc3OC)cc(C(F)(F)F)n2)c(OC)c1` was tested, and the survival was 46% (active).
`COc1ccccc1-c1cc(C(F)(F)F)nc(S(=O)(=O)CCCC(=O)Nc2cc(Br)ccc2O)n1` was tested, and the survival was 45% (active).
In the case of `O=C(CCS(=O)(=O)c1nc(-c2cccs2)cc(C(F)(F)F)n1)Nc1cc(Br)ccc1O`, the survival is reported as 15% (active).
With `COc1ccccc1-c1cc(C(F)(F)F)nc(S(=O)(=O)CCCC(=O)Nc2cc(C)ccc2O)n1` the survival was 47% (active).
With `CCS(=O)(=O)N1CCc2cc(C(=O)Nc3ccc(OC)cc3OC)ccc21` the survival was 44% (active).
For `CCS(=O)(=O)N1CCc2cc(C(=O)N3CCN(c4ccc(OC)cc4)CC3)ccc21`, the survival was 40% (active).
In the case of `CCS(=O)(=O)N1CCc2cc(C(=O)Nc3cc(OC)c(Cl)cc3OC)ccc21`, the survival is reported as 43% (active).
`COC(=O)c1cc(OC)c(OC)cc1NC(=O)c1ccc2c(c1)CCN2S(C)(=O)=O` was tested, and the survival was 37% (active).
